Conditions in all cases: modulator concentration 10 µM
For experiment [1], the system named is RAW-Dual (murine macrophage reporter line). As to the kind of experiment: NF-kB reporter (SEAP) activity fold change vs agonist alone; higher = enhanced NF-kB activity. In short, it runs like this: (§1)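 RAW-Dual murine macrophage reporter cells were plated at 50 000 per well in 384-well plates, pin-transferred compound to 10 μM final, and pre-incubated for 1 hour at 37 °C before a PRR agonist was added and the cells incubated overnight. NF-κB activity was read from supernatant SEAP with QUANTI-Blue at 620 nm absorbance, and IRF activity from Lucia luciferase with QUANTI-Luc by luminescence. Each signal was expressed as fold change by dividing by the mean agonist-only control on the same plate. Two replicate plates were averaged, with errors obtained by propagation.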

For experiment [2] the test system is unchanged. As to the kind of experiment: IRF reporter (Lucia luciferase) activity fold change vs agonist alone; higher = enhanced IRF activity. In outline:
as §1

For experiment [3] the test system is unchanged. Briefly: viability score (confluency relative to resting cells, overnight) (fraction); higher = more viable, active = viable (0.7 or more). In outline:
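Compound was added at a final 10 μM to RAW-Dual macrophages in 384-well plates and left overnight. Confluency was imaged with IncuCyte, and two masks were generated in IncuCyte software over all imaged wells. Each viability score is confluency relative to resting cells, and a compound met the cutoff only when both masks were above 70% of resting cells.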

[4] abbreviates: agonist: CpG ODN 1826 0.5 ug/mL.

± gives the standard deviation.

With `CCCCNC(=O)Cc1ccc(Br)cc1`, the NF-kB reporter was determined as 0.947 ± 0.15 in experiment [1] (setting [4]), 0.904 ± 0.11 in experiment [1] (agonist: LPS 0.1 ug/mL) and 0.913 ± 0.11 in experiment [1] (agonist: MPLA […]). The IRF reporter was 0.986 ± 0.052 in experiment [2] (agonist: 3'3'-cGAMP 10 ug/mL), 1.29 ± 0.25 in experiment [2] (agonist: LPS 0.1 ug/mL) and 1.4 ± 0.33 in experiment [2] (agonist: MPLA […]). In addition, the viability score in experiment [3] was 0.989 (active).
With `Cc1cc(-n2cc(C(=O)N3CCOCC3)nn2)ccc1F`, the figures for the NF-kB reporter in experiment [1] (setting [4]), in experiment [1] (agonist: LPS 0.1 ug/mL) and in experiment [1] (agonist: MPLA […]) were 1.06 ± 0.33, 1.1 ± 0.075 and 1.02 ± 0.065, respectively. The values for the IRF reporter in experiment [2] (agonist: 3'3'-cGAMP 10 ug/mL), in experiment [2] (agonist: LPS 0.1 ug/mL) and in experiment [2] (agonist: MPLA […]) were 0.98 ± 0.045, 1.01 ± 0.17 and 1.14 ± 0.17, respectively. For the same molecule, the viability score in experiment [3] is 0.991 (active).
Take `O=c1[nH]cc(F)c(=O)[nH]1`: the NF-kB reporter in experiment [1] (setting [4]) stood at 1.48 ± 0.29; in experiment [1] (agonist: LPS 0.1 ug/mL), 0.887 ± 0.21; in experiment [1] (agonist: MPLA […]), 1 ± 0.059. In addition, the IRF reporter in experiment [2] (agonist: 3'3'-cGAMP 10 ug/mL) was 1.1 ± 0.059; in experiment [2] (agonist: LPS 0.1 ug/mL), 1.33 ± 0.18; in experiment [2] (agonist: MPLA […]) it was 1.01 ± 0.17. Besides, the viability score in experiment [3] was 0.735 (active).
Regarding `COC(=O)Nc1nc2cc(C(=O)c3ccccc3)ccc2[nH]1`, the NF-kB reporter was found to be 1.96 ± 0.28 in experiment [1] (setting [4]), 1.23 ± 0.23 in experiment [1] (agonist: LPS 0.1 ug/mL) and 1.31 ± 0.13 in experiment [1] (agonist: MPLA […]). In addition, the IRF reporter in experiment [2] (agonist: 3'3'-cGAMP 10 ug/mL) came to 0.093 ± 0.0033; in experiment [2] (agonist: LPS 0.1 ug/mL) it was 1.04 ± 0.19; in experiment [2] (agonist: MPLA […]) it was 1.6 ± 0.22. The viability score in experiment [3] was 0.661 (inactive).
In the case of `Cc1ccc(C(CNC(=O)NC2CCCC2)OCCO)cc1` (centres undefined), the NF-kB reporter in experiment [1] (setting [4]) was determined as 0.622 ± 0.072; in experiment [1] (agonist: LPS 0.1 ug/mL) it was 1.08 ± 0.1; in experiment [1] (agonist: MPLA […]), 0.808 ± 0.047. Besides, the IRF reporter is 0.944 ± 0.075 in experiment [2] (agonist: 3'3'-cGAMP 10 ug/mL), 1.07 ± 0.1 in experiment [2] (agonist: LPS 0.1 ug/mL) and 1.1 ± 0.27 in experiment [2] (agonist: MPLA […]). In experiment [3], the viability score is 1.01 (active).
Turning to `CN(C)CC(c1ccc(O)cc1)C1(O)CCCCC1.O=C(O)CCC(=O)O` (centres undefined), the NF-kB reporter in experiment [1] (setting [4]) came to 0.101 ± 0.0077; in experiment [1] (agonist: LPS 0.1 ug/mL), 0.562 ± 0.045; in experiment [1] (agonist: MPLA […]), 0.531 ± 0.031. Also, the IRF reporter in experiment [2] (agonist: 3'3'-cGAMP 10 ug/mL) was determined as 0.913 ± 0.075; in experiment [2] (agonist: LPS 0.1 ug/mL), 1.29 ± 0.29; in experiment [2] (agonist: MPLA […]), 1.18 ± 0.36. Also, the viability score in experiment [3] is 0.633 (inactive).
`CCN(CC)CCNC(=O)c1cc(S(C)(=O)=O)ccc1OC.Cl`: the NF-kB reporter is 1.02 ± 0.13 in experiment [1] (setting [4]), 1.16 ± 0.078 in experiment [1] (agonist: LPS 0.1 ug/mL) and 0.975 ± 0.021 in experiment [1] (agonist: MPLA […]). Besides, the results for the IRF reporter in experiment [2] (agonist: 3'3'-cGAMP 10 ug/mL), in experiment [2] (agonist: LPS 0.1 ug/mL) and in experiment [2] (agonist: MPLA […]) were 0.94 ± 0.056, 0.989 ± 0.11 and 1 ± 0.13, respectively. In addition, in experiment [3], the viability score was 0.998 (active).
For the molecule `CCN(CC)Cc1cc(Nc2ccnc3cc(Cl)ccc23)ccc1O.Cl.Cl`, the NF-kB reporter was determined as 0.199 ± 0.011 in experiment [1] (setting [4]), 0.753 ± 0.073 in experiment [1] (agonist: LPS 0.1 ug/mL) and 0.774 ± 0.046 in experiment [1] (agonist: MPLA […]). For the same molecule, the values for the IRF reporter in experiment [2] (agonist: 3'3'-cGAMP 10 ug/mL), in experiment [2] (agonist: LPS 0.1 ug/mL) and in experiment [2] (agonist: MPLA […]) were 1.19 ± 0.075, 1.03 ± 0.11 and 1.47 ± 0.16, respectively. In experiment [3], the viability score was 0.873 (active).
`Cn1c(=O)[nH]c2nnc(-c3cccnc3)nc2c1=O`: the NF-kB reporter in experiment [1] (setting [4]) is 1.09 ± 0.2; in experiment [1] (agonist: LPS 0.1 ug/mL) it was 0.961 ± 0.084; in experiment [1] (agonist: MPLA […]), 0.975 ± 0.081. In addition, the IRF reporter in experiment [2] (agonist: 3'3'-cGAMP 10 ug/mL) came out at 0.927 ± 0.03; in experiment [2] (agonist: LPS 0.1 ug/mL), 1.22 ± 0.12; in experiment [2] (agonist: MPLA […]), 1.31 ± 0.13. For the same molecule, the viability score in experiment [3] was 0.881 (active).
Take `COc1ccccc1-c1cc(-c2ccccc2)nc(SCC(=O)c2cc3ccccc3oc2=O)c1C#N`: the NF-kB reporter in experiment [1] (setting [4]) was found to be 0.981 ± 0.058; in experiment [1] (agonist: LPS 0.1 ug/mL) it was 1.02 ± 0.066; in experiment [1] (agonist: MPLA […]) it was 0.966 ± 0.061. In addition, the results for the IRF reporter in experiment [2] (agonist: 3'3'-cGAMP 10 ug/mL), in experiment [2] (agonist: LPS 0.1 ug/mL) and in experiment [2] (agonist: MPLA […]) were 0.879 ± 0.034, 1.45 ± 0.16 and 1.07 ± 0.1, respectively. In addition, the viability score in experiment [3] was 1 (active).
Turning to `O=[N+]([O-])c1ccc(CSc2nc3cccnc3[nH]2)cc1`, the NF-kB reporter in experiment [1] (setting [4]) was determined as 1.17 ± 0.19; in experiment [1] (agonist: LPS 0.1 ug/mL), 0.949 ± 0.12; in experiment [1] (agonist: MPLA […]), 0.905 ± 0.077. Further, the IRF reporter in experiment [2] (agonist: 3'3'-cGAMP 10 ug/mL) worked out at 0.935 ± 0.028; in experiment [2] (agonist: LPS 0.1 ug/mL) it was 1.16 ± 0.12; in experiment [2] (agonist: MPLA […]) it was 1.22 ± 0.2. Further, the viability score in experiment [3] was 1.01 (active).
On to `c1ccc(-c2ccc(C(c3ccccc3)n3ccnc3)cc2)cc1` (centres undefined), for which the NF-kB reporter in experiment [1] (setting [4]) came out at 0.825 ± 0.097; in experiment [1] (agonist: LPS 0.1 ug/mL), 0.893 ± 0.083; in experiment [1] (agonist: MPLA […]), 1.22 ± 0.12. In addition, the results for the IRF reporter in experiment [2] (agonist: 3'3'-cGAMP 10 ug/mL), in experiment [2] (agonist: LPS 0.1 ug/mL) and in experiment [2] (agonist: MPLA […]) were 0.966 ± 0.044, 1.31 ± 0.076 and 1.41 ± 0.15, respectively. For the same molecule, the viability score in experiment [3] was 1 (active).

The record behind these values is the supplement of paper PMC10646978.
